Inconclusive results are not listed. The source made the active and inactive calls. Calls follow the shape of the dose curve; as a rule, active = well fitted curve in the direction sought with a large enough effect; inconclusive = small, poorly fitted or top-dose-only effect, or another doubt; inactive = no such curve, though single readings can be large; an effect the other way counts as inactive or inconclusive.
Legend:
[1] = test system: Zika virus NS2B-NS3 protease (linked construct); experiment: Primary screen NINDS Rhodamine qHTS for Zika virus inhibitors (AID 1347160); also: nearly all actives have a fitted effect of over 55% in size
In short: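 Each compound, titrated, sat 15 min with 25 nM linked protease before 1.5 microM Rhodamine110 substrate went in. Fluorescence gain over the next 15 min, in pH 8.0 Tris with Tween 20, gave Hill-fitted curves.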

[2] = biological target: Calcium and integrin-binding protein 1 (Homo sapiens) (UniProt Q99828); experiment: Primary qHTS for Identification of Calcium Integrin Binding Protein 1 (CIB1) Competitor (AID 1508620);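 also: GST tagged CIB1 binding a fluorescein labelled alphaIIb integrin peptide tracer; top concentration of the series differs between compounds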
Sequence of Calcium and integrin-binding protein 1 (Homo sapiens) (Q99828 whole entry, looked up): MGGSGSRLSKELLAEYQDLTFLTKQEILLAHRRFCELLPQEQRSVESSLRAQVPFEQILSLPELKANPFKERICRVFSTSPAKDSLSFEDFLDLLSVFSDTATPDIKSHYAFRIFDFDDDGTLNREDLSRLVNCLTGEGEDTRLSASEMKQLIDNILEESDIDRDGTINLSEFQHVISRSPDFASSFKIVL
In short: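 Fluorescence polarization competition: GST-tagged CIB1 (1 uM final) preincubated with compound 15 min at room temperature, then FITC-labelled alphaIIb peptide (100 nM final) added. After 15 min at room temperature, polarization read at Ex 480/Em 540.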

[3] = Primary qHTS for inhibitors of nuclear receptor binding SET domain protein 2 (NSD2) in an isogenic RCH-ACV NSD2 p.E1099K mutant (9B) (AID 1645876); also: nearly all actives have a fitted effect of over 70% in size; also: potency is read from the fitted curve at half-maximal effect
[4] = Primary qHTS for inhibitors of nuclear receptor binding SET domain protein 2 (NSD2) in an RCH-ACV wild type WT cells (2C) (AID 1645877); also: nearly all actives have a fitted effect of over 70% in size; also: potency is read from the fitted curve at half-maximal effect
[5] = biological target: Glutathione peroxidase 1 (Homo sapiens) (UniProt P07203); experiment: Primary qHTS Assay for Inhibitors of Recombinant Selenoprotein Glutathione Peroxidase 1 (GPX1) (AID 1845191); also: nearly all actives have a fitted effect of over 65% in size
Sequence of Glutathione peroxidase 1 (Homo sapiens) (P07203 whole entry, looked up): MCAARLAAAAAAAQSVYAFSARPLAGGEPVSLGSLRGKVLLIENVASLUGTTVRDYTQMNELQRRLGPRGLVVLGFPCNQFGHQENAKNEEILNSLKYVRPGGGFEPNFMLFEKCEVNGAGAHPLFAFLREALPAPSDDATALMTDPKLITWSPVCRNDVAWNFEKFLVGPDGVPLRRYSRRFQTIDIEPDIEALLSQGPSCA
In short: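 GR-coupled readout: NADPH consumption tracked by fluorescence, ex 340/em 450 nm, at t=0 and after 15 min at RT. Final mix 10 nM GPX1, 1 mM GSH, 0.5 mM CHP, 0.5 mM NADPH, 100 nM GR, 0.01% BSA, following 30 min enzyme–compound preincubation.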

[6] = biological target: Phospholipid hydroperoxide glutathione peroxidase GPX4 (Homo sapiens) (UniProt P36969); experiment: Primary qHTS Assay for Inhibitors of Recombinant Selenoprotein Glutathione Peroxidase 4 (GPX4) (AID 1845192); settings: outcome: dose series up to 50 µM unless noted; also: nearly all actives have a fitted effect of over 65% in size
Sequence of Phospholipid hydroperoxide glutathione peroxidase GPX4 (Homo sapiens) (P36969 whole entry, looked up): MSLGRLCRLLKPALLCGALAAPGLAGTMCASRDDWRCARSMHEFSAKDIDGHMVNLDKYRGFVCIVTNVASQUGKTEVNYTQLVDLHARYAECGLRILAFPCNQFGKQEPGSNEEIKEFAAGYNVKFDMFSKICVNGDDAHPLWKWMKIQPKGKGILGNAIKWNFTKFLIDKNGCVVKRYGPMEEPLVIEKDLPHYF
In short: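 Steps: GPX4 plus compound, 30 min RT; add GR/GSH/NADPH master mix; start with cumene hydroperoxide; read 340/450 nm fluorescence at 0 and 15 min. Finals were 200 nM GPX4, 1 mM GSH, 0.5 mM CHP, 0.5 mM NADPH, 100 nM GR.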

[7] = biological target: Luciferin 4-monooxygenase (Photinus pyralis) (UniProt P08659); experiment: Primary firefly luciferase (FLuc) qHTS assay for identification of artifact compounds. (AID 1845220); also: nearly all actives have a fitted effect of over 60% in size
In short: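 Enzymatic FLuc inhibition assay: compounds pre-exposed to luciferin/ATP (10 uM each) for 15 min, then purified P. pyralis enzyme at 10 nM added. Read-out: luminescence at 5 min.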

[8] = Primary fluorescence-based thiol-reactive (MSTI) qHTS assay for identification of artifact compounds. (AID 1845221); also: nearly all actives have a fitted effect of over 65% in size; also: potency is read from the fitted curve at half-maximal effect
In short: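 First, 4 uM MSTI in 2% DMSO/PBS pH 7.4 was dispensed; next, compounds were added; then plates sat 1 h at room temperature without light. Finally, emission at 598 nm was recorded.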

[9] = test system: Nanoluciferase (engineered Oplophorus gracilirostris luciferase); experiment: Primary Nanoluciferase (NLuc) qHTS assay for identification of artifact compounds. (AID 1845222);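 also: NLuc secreted into diluted conditioned medium of S16 cells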
In short: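 S16 cell supernatant NLuc, 1:55; cpds qHTS; 15 min RT dark; Nano-Glo substrate 1:100, 5 min; luminescence; Hill fit of % inhibition.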

[10] = Primary redox qHTS assay for identification of artifact compounds. (AID 1845223)
In short: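 Redox-cycling detection via DTT (250 uM final) oxidation coupled to Amplex Red (25 uM)/HRP (250 mU/mL) in HBSS. 15 min preincubation plus 30 min after DTT, room temperature. Ex/Em 525/598 nm; 4-parameter Hill fit against DMSO and 10 uM DA3003.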

C33A = experiment: Primary qHTS to identify gynecologic anti-cancer compounds using libraries of approved drugs and bioactive compounds (AID 1345084); settings: Gynecologic cancer cell panel viability, ATPlite luminescence, 48 h; series mostly up to 57.5 µM; also: nearly all actives have a fitted effect of over 55% in size; also: potency is read from the fitted curve at half-maximal effect
In short: (§1)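 48 h compound exposure at 37 C, 5% CO2; five-point qHTS. ATPlite luminescence readout of cell ATP.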

CAOV3 = experiment: as above; settings: Gynecologic cancer cell panel viability, ATPlite luminescence, 48 h; series mostly up to 57.5 µM
In short: as §1

CASKI = experiment: as above; settings: Gynecologic cancer cell panel viability, ATPlite luminescence, 48 h; series mostly up to 57.5 µM
In short: as §1

HeLa = experiment: as above; settings: Gynecologic cancer cell panel viability, ATPlite luminescence, 48 h; series mostly up to 57.5 µM
In short: as §1

Tov112D = experiment: as above; settings: Gynecologic cancer cell panel viability, ATPlite luminescence, 48 h; series mostly up to 57.5 µM
In short: as §1

Es-2 = experiment: as above; settings: Gynecologic cancer cell panel viability, ATPlite luminescence, 48 h; series mostly up to 57.5 µM
In short: as §1

Hek293T = experiment: as above; settings: Gynecologic cancer cell panel viability, ATPlite luminescence, 48 h, control line for the selectivity index; series mostly up to 57.5 µM
In short: as §1

JEG-3 = experiment: as above; settings: Gynecologic cancer cell panel viability, ATPlite luminescence, 48 h; series mostly up to 57.5 µM
In short: as §1

OV90 = experiment: as above; settings: Gynecologic cancer cell panel viability, ATPlite luminescence, 48 h; series mostly up to 57.5 µM
In short: as §1

Tov-21-G = experiment: as above; settings: Gynecologic cancer cell panel viability, ATPlite luminescence, 48 h; series mostly up to 57.5 µM
In short: as §1

Measured: Potency

C=C(C(=O)O)C1CC2=C(C)C(=O)CC2C(C)CC1O (stereo not drawn)
active: [3] 11.5 µM | [4] 5.78 µM | [8] 26.7 µM
not listed: Es-2 | Hek293T | JEG-3 | OV90 | Tov-21-G
inactive: all other assays above

CCN(CC)Cc1cccc(/C=C/c2nc3ccc(F)cc3c(=O)n2-c2ccccc2Cl)n1
active: [3] 14.5 µM | [4] 12.9 µM
not listed: Tov112D | OV90 | Tov-21-G
inactive: all other assays above

CC(C)n1cnc2c(Nc3cccc(Cl)c3)nc(NCCO)nc21
active: [3] 11.5 µM
not listed: [4] | [6] | [10] | Tov-21-G
inactive: all other assays above

O=C(CC1NCCC[C@H]1O)Cn1cnc2cc(Br)c(Cl)cc2c1=O (stereo partly drawn)
not listed: [4] | [5] | [6] | [8]
inactive: all other assays above

Cc1nnsc1C(=O)Nc1ccc(-n2nc(C(F)(F)F)cc2C(F)(F)F)cc1
active: [3] 20.5 µM | [4] 11.5 µM
not listed: [1]
inactive: all other assays above

CC(=O)N1CCN([C@H]2CCN(C(=O)N(C)[C@H](C)c3cc(C(F)(F)F)cc(C(F)(F)F)c3)[C@@H](c3ccc(F)cc3C)C2)CC1
not listed: [3] | [4] | [6] | [10]
inactive: all other assays above

COc1cc(-c2cc(-c3cccc(O)c3)cnc2N)cc(OC)c1OC
active: [3] 10.3 µM | [4] 12.9 µM
not listed: [6] | Tov112D | Tov-21-G
inactive: all other assays above

COc1ccc(NS(=O)(=O)c2sc3ccc(Cl)cc3c2C)cc1N1CCNCC1
active: [3] 20.5 µM | [4] 12.9 µM
not listed: [6] | [8]
inactive: all other assays above

O=C(Nc1cccc(C(F)(F)F)c1)c1ccccc1NCc1ccncc1
not listed: [2] | [3] | [4] | [5] | [6] | Tov112D | Es-2 | Hek293T
inactive: all other assays above

C[C@@H](CN1CCC(n2c(=O)[nH]c3cc(Cl)ccc32)CC1)NC(=O)c1ccc2ccccc2c1
active: [3] 10.3 µM | [4] 16.3 µM
not listed: CAOV3 | OV90
inactive: all other assays above

C=C1C(=O)O[C@@H]2C[C@@]3(C)CCC[C@H](C)C3=C[C@H]12
active: [3] 14.5 µM | [4] 12.9 µM
not listed: Es-2 | Tov-21-G
inactive: all other assays above

CC1(C)SC2C(NC(=O)[C@H](C(=O)O)c3ccsc3)C(=O)N2C1C(=O)O (stereo partly drawn)
not listed: [4] | [5]
inactive: all other assays above

CC[C@H](C)[C@H]1O[C@]2(CC[C@@H]1C)C[C@@H]1C[C@@H](C/C=C(\C)[C@@H](O[C@H]3C[C@H](OC)[C@@H](O[C@H]4C[C@H](OC)[C@@H](O)[C@H](C)O4)[C@H](C)O3)[C@@H](C)/C=C/C=C3\CO[C@@H]4[C@H](O)C(C)=C[C@@H](C(=O)O1)[C@]34O)O2
active: [3] 20.5 µM | [4] 9.16 µM
not listed: [5] | [8] | Hek293T
inactive: all other assays above

COc1ccc(-c2nc(-c3cc(C(F)(F)F)cc(C(F)(F)F)c3)n(Cc3ccc(C(N)=O)cc3)c2-c2ccc(OC)cc2)cc1
not listed: [1] | Hek293T
inactive: all other assays above

COc1ccc2c(c1)CN(C(=O)CCN1CCC(Cc3ccccc3)CC1)CCS2
active: [3] 11.2 µM | [4] 10 µM | OV90 6.31 µM
not listed: [10] | CAOV3
inactive: all other assays above
